Here are results for 13 molecules from PubChem BioAssay (NCI).

The panel holds about 83,000 compounds, 20% with a hit somewhere; the sample as a whole holds those more often.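 Cells were grown in 96-well plates and exposed to the test compound at a single concentration for 48 hours; results are reported as percent growth, with values below 10 considered active.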 Values without a mark were called inactive. Calls of active or inactive are those of the source.

Among the test systems are NCI-H23 lung; NCI-H226 lung; NCI-H322M lung; HOP-62 NSCLC; NCI-H460 lung; HOP-92 NSCLC; NCI-H522 lung; A549/ATCC NSCLC; 786-0 renal; COLO 205 colon.
Common to all, as to test: NCI-60 one-dose screen, 48 h (100 = growth as untreated, 0 = no growth, -100 = all killed)
Details in all cases: 10 µM unless noted

As to `Cc1ccc2nc3ccccc3c(NCc3ccc(Cl)cc3)c2c1`, the growth in the experiment with NCI-H23 lung is 46%; with NCI-H226 lung it was 72.3%; in the experiment on NCI-H322M lung, 55.9%; in the experiment on HOP-62 NSCLC it was 65.3%; in the experiment on NCI-H460 lung, 29.5%; in the experiment with HOP-92 NSCLC it was -4.63% (active). The growth in the experiment with NCI-H522 lung was 54.2%; in the experiment on A549/ATCC NSCLC, 40.8%; in the experiment on 786-0 renal, 34.7%; with COLO 205 colon, -53.3% (active).
As to `COC(=O)c1[nH]nc(OC)c1C1(C(C#N)c2nc3ccccc3s2)CCCc2ccccc21` (stereo not given), the growth with NCI-H23 lung was 97.5%; in the experiment with NCI-H226 lung, 84.9%; in the experiment on NCI-H322M lung, 99.6%; in the experiment on HOP-62 NSCLC, 85%; in the experiment with NCI-H460 lung, 99%; in the experiment with HOP-92 NSCLC, 72.9%. Also, the growth is 98.4% with NCI-H522 lung, 96.2% with A549/ATCC NSCLC, 101% in the experiment on 786-0 renal and 103% in the experiment on COLO 205 colon.
As to `[2H]C([2H])([2H])Oc1cc(F)ccc1/C=C/C(=O)/C=C(/C=C/c1ccc(F)cc1OC([2H])([2H])[2H])OB(F)F`, the growth in the experiment with NCI-H23 lung is 26.2%; in the experiment with NCI-H226 lung, 63.4%; with NCI-H322M lung it was 82%; with HOP-62 NSCLC it was 102%; with NCI-H460 lung it was 49.7%; in the experiment with HOP-92 NSCLC, 83.2%. The growth in the experiment on NCI-H522 lung was 31.4%; in the experiment with A549/ATCC NSCLC, 58.3%; in the experiment on 786-0 renal, 44.3%; in the experiment with COLO 205 colon, 21.3%.
Take `N=C(N)c1ccc(-c2ccc(-c3ccc(F)cc3)s2)nc1`: the growth in the experiment on NCI-H23 lung was 81.8%; in the experiment on NCI-H226 lung it was 72.1%; in the experiment with NCI-H322M lung, 66%; in the experiment on HOP-62 NSCLC it was 80.5%; in the experiment with NCI-H460 lung, -13.2% (active); in the experiment on HOP-92 NSCLC, 69.8%. Further, the growth in the experiment with NCI-H522 lung is 64%; with A549/ATCC NSCLC, 59.1%; in the experiment on 786-0 renal it was 88.7%; with COLO 205 colon it was -46.7% (active).
For the molecule `O=c1oc2c(Br)cc(Br)cc2cc1-c1cc(-c2ccc(-c3cc(-c4cc5cc(Br)cc(Br)c5oc4=O)nc(-c4cc5cc(Br)cc(Br)c5oc4=O)c3)cc2)cc(-c2cc3cc(Br)cc(Br)c3oc2=O)n1`, the growth with NCI-H23 lung was 96.5%; in the experiment on NCI-H226 lung it was 102%; in the experiment on NCI-H322M lung it was 97.3%; with HOP-62 NSCLC, 104%; with NCI-H460 lung, 105%; in the experiment on HOP-92 NSCLC, 108%. Moreover, the growth with NCI-H522 lung was 86.8%; with A549/ATCC NSCLC, 105%; with 786-0 renal it was 111%; in the experiment with COLO 205 colon, 110%.
With `CN1CCN(C(=O)OCc2nc3c(N4CCOCC4)nc(Cl)nc3n2C)CC1`, the growth with NCI-H23 lung is -1.07% (active); in the experiment with NCI-H226 lung, -60.8% (active); with NCI-H322M lung, 53.7%; in the experiment with HOP-62 NSCLC it was 47.3%; in the experiment on NCI-H460 lung, 6.7% (active); in the experiment on HOP-92 NSCLC, -32% (active). The growth in the experiment with NCI-H522 lung is -38.8% (active); in the experiment on A549/ATCC NSCLC, 25.1%; in the experiment on 786-0 renal it was -95.5% (active); in the experiment with COLO 205 colon it was -30.8% (active).
As for `CCN(CC)CCCN1C(=O)c2c(c(C)c3c(oc4cc(OC)ccc43)c2C)C1=O`, the growth in the experiment on NCI-H23 lung was 105%; in the experiment with NCI-H226 lung, -5.51% (active); with NCI-H322M lung it was 94.2%; in the experiment with HOP-62 NSCLC, 109%; in the experiment with NCI-H460 lung, 92.6%; in the experiment with HOP-92 NSCLC, 87.3%. Moreover, the growth in the experiment on NCI-H522 lung was 104%; with A549/ATCC NSCLC it was 92.5%; with 786-0 renal it was -79% (active); in the experiment on COLO 205 colon it was 86.1%.
For `COC(=O)/C=C1/SC(N2N=C(c3cccs3)CC2c2ccc(F)cc2)=NC1=O` (stereo not given), the growth in the experiment with NCI-H23 lung is 82.2%; in the experiment with NCI-H226 lung it was 84%; in the experiment on NCI-H322M lung, 93%; in the experiment on HOP-62 NSCLC it was 85.2%; in the experiment on NCI-H460 lung it was 24.4%; in the experiment with HOP-92 NSCLC it was 77.1%. Also, the growth with NCI-H522 lung was 24.3%; in the experiment on A549/ATCC NSCLC it was 90.7%; with 786-0 renal, 85.3%; in the experiment on COLO 205 colon, 21.8%.
For `CCCCCCCCCCCCCCCCCCOc1cccc(CC(=O)OCC[N+](CC)(CC)CC)c1`, the growth with NCI-H23 lung was 35.7%; with NCI-H226 lung, 59.6%; in the experiment with NCI-H322M lung, 77.7%; in the experiment on HOP-62 NSCLC, 69.1%; with NCI-H460 lung, 67%; with HOP-92 NSCLC, 52.3%. Further, the growth is 38.5% in the experiment on NCI-H522 lung, 60% with A549/ATCC NSCLC, 58.5% in the experiment on 786-0 renal and 47% in the experiment with COLO 205 colon.
As for `Clc1nccc2c(-c3csc(-c4c[nH]c5ccc(Br)cc45)n3)c[nH]c12`, the growth is 31.9% in the experiment with NCI-H23 lung; 33.6% in the experiment with NCI-H226 lung; 70.4% in the experiment with NCI-H322M lung; 7.78% (active) with HOP-62 NSCLC; -5.23% (active) in the experiment on NCI-H460 lung; 6.84% (active) with HOP-92 NSCLC. Moreover, the growth in the experiment with NCI-H522 lung is 1.55% (active); in the experiment on A549/ATCC NSCLC, 15.1%; in the experiment with 786-0 renal, -68.2% (active); in the experiment with COLO 205 colon it was 7.99% (active).
As to `Cc1nc2sc(C(=O)Nc3cccc(Cl)c3C)c(N)c2cc1C(O)c1ccccc1` (stereo not given), the growth in the experiment with NCI-H23 lung was 19.8%; with NCI-H226 lung, 43.5%; with NCI-H322M lung, 49.8%; in the experiment with HOP-62 NSCLC it was 33.6%; in the experiment on NCI-H460 lung, 3.15% (active); with HOP-92 NSCLC, 30%. The growth with NCI-H522 lung was 4.83% (active); in the experiment on A549/ATCC NSCLC, 16.2%; with 786-0 renal it was 16.5%; in the experiment with COLO 205 colon, -0.762% (active).
Consider `Cc1ccc(Nc2nc(-c3cc(O)c(C)c(C)c3O)cs2)cc1`, for which the growth was 90.4% in the experiment on NCI-H23 lung; 90.2% with NCI-H226 lung; 102% in the experiment on NCI-H322M lung; 99.9% in the experiment with HOP-62 NSCLC; 104% in the experiment with NCI-H460 lung; 98.2% in the experiment with HOP-92 NSCLC. The growth is 65.8% with NCI-H522 lung, 88.1% in the experiment on A549/ATCC NSCLC, 118% with 786-0 renal and 116% in the experiment on COLO 205 colon.
Turning to `O=C1Nc2ccccc2/C1=C/c1cccn1CCCCCn1c2ccccc2c(=O)c2ccccc21`, the growth in the experiment with NCI-H23 lung was 69.6%; with NCI-H226 lung it was 70%; with NCI-H322M lung, 98.8%; with HOP-62 NSCLC, 58.3%; in the experiment on NCI-H460 lung, 95.9%; with HOP-92 NSCLC it was 65.5%. The growth is 66.3% in the experiment with NCI-H522 lung, 81.4% in the experiment with A549/ATCC NSCLC, 105% with 786-0 renal and 56.2% in the experiment on COLO 205 colon.
